# Source: PubChem BioAssay
# Calls of active or inactive are those of the source.
# Columns and labels:
# [1] = system: PRMT1 (protein arginine N-methyltransferase 1); assay: small molecules binding arginine methyltransferase PRMT1 – biochemical, small-molecule microarray, 635 nm fluorescence, primary screen (AID 1088); details: higher = more signal;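 also: binding of Prmt1 protein to compounds spotted on small-molecule microarray slides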
# [2] = growth effects on S. cerevisiae YJM789 – YJM789 clinical isolate, OD600, 24 h, basal, primary screen (AID 1089); details: higher = more signal, called active from +8 up or from −8 down;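 also: growth of clinical yeast isolate S. cerevisiae YJM 789 seeded 1000 cells per well; test concentration not given here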
# [3] = S. pombe growth modifiers, basal conditions – strain 972, OD600, 24 h, no modulator, primary screen (AID 1090);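 also: basal condition with compound alone and no growth modifier present; test concentration not given here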; details: S. pombe 972 growth, higher = more signal, called active from +8 up or from −8 down
# [4] = budding yeast growth modifiers under rapamycin – strain BY4716, OD600, 96 h, primary screen (AID 1091); also: test concentration not given here; details: S. cerevisiae BY4716 + rapamycin, higher = more signal, called active from +8 up or from −8 down
# [5] = molecular target: Torsin-1A-interacting protein 2 (Homo sapiens) (UniProt Q8NFQ8); assay: small molecules binding lysate-expressed LULL1 – cell lysate, human LULL1 lysate, 635/667 nm fluorescence, primary screen (AID 1092); details: small-molecule microarray, hLULL1 lysate binding, 635 nm fluorescence; higher = more signal;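 also: probe is lysate of COS7 cells overexpressing human LULL1; score merges per-feature 667 nm fluorescence with signal-to-noise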
# Chain of Torsin-1A-interacting protein 2 (Homo sapiens) (Q8NFQ8 whole entry, looked up): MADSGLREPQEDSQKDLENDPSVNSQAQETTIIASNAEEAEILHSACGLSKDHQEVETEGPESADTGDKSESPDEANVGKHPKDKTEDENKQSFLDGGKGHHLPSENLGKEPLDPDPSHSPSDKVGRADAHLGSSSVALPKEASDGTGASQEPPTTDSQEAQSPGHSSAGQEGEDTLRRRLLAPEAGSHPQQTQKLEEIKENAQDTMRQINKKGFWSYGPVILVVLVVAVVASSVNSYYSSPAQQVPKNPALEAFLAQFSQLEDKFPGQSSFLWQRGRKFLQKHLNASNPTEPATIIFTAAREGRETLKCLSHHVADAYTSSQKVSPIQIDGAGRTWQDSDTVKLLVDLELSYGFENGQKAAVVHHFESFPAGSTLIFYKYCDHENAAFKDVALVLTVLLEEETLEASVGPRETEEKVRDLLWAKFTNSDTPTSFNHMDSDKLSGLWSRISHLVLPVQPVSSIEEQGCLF
# [6] = optical density change of DRC41 E. coli – strain DRC41, OD650, 24 h, E. coli filamentation project, primary screen (AID 1093);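 also: MC1000 strain lacking acrAB efflux and sulA so SOS filamentation is blocked; test concentration not given here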; details: E. coli DRC41 growth, higher = more signal, called active from +8 up or from −8 down
# [7] = probe aLefty2 binding to arrayed compounds – biochemical, biotinylated probe, 635/667 nm fluorescence, primary screen (AID 1094); details: small-molecule microarray, higher = more signal;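 also: score merges spot fluorescence near 667 nm with spot signal-to-noise ratio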
# [8] = system: Noggin (protein binding on small-molecule microarray); assay: small molecules binding Noggin protein – biochemical, 635/667 nm fluorescence, primary screen (AID 1095); details: 635 nm fluorescence, higher = more signal;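 also: score merges 667 nm feature fluorescence with signal to noise over triplicate slides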
# [9] = molecular target: Neurogenic locus notch homolog protein 3 (Homo sapiens) (UniProt Q9UM47); assay: small molecules binding NOTCH3 protein – biochemical, 635/667 nm fluorescence, primary screen (AID 1096); details: small-molecule microarray, 635 nm fluorescence, higher = more signal
# Chain of Neurogenic locus notch homolog protein 3 (Homo sapiens) (Q9UM47 whole entry, looked up): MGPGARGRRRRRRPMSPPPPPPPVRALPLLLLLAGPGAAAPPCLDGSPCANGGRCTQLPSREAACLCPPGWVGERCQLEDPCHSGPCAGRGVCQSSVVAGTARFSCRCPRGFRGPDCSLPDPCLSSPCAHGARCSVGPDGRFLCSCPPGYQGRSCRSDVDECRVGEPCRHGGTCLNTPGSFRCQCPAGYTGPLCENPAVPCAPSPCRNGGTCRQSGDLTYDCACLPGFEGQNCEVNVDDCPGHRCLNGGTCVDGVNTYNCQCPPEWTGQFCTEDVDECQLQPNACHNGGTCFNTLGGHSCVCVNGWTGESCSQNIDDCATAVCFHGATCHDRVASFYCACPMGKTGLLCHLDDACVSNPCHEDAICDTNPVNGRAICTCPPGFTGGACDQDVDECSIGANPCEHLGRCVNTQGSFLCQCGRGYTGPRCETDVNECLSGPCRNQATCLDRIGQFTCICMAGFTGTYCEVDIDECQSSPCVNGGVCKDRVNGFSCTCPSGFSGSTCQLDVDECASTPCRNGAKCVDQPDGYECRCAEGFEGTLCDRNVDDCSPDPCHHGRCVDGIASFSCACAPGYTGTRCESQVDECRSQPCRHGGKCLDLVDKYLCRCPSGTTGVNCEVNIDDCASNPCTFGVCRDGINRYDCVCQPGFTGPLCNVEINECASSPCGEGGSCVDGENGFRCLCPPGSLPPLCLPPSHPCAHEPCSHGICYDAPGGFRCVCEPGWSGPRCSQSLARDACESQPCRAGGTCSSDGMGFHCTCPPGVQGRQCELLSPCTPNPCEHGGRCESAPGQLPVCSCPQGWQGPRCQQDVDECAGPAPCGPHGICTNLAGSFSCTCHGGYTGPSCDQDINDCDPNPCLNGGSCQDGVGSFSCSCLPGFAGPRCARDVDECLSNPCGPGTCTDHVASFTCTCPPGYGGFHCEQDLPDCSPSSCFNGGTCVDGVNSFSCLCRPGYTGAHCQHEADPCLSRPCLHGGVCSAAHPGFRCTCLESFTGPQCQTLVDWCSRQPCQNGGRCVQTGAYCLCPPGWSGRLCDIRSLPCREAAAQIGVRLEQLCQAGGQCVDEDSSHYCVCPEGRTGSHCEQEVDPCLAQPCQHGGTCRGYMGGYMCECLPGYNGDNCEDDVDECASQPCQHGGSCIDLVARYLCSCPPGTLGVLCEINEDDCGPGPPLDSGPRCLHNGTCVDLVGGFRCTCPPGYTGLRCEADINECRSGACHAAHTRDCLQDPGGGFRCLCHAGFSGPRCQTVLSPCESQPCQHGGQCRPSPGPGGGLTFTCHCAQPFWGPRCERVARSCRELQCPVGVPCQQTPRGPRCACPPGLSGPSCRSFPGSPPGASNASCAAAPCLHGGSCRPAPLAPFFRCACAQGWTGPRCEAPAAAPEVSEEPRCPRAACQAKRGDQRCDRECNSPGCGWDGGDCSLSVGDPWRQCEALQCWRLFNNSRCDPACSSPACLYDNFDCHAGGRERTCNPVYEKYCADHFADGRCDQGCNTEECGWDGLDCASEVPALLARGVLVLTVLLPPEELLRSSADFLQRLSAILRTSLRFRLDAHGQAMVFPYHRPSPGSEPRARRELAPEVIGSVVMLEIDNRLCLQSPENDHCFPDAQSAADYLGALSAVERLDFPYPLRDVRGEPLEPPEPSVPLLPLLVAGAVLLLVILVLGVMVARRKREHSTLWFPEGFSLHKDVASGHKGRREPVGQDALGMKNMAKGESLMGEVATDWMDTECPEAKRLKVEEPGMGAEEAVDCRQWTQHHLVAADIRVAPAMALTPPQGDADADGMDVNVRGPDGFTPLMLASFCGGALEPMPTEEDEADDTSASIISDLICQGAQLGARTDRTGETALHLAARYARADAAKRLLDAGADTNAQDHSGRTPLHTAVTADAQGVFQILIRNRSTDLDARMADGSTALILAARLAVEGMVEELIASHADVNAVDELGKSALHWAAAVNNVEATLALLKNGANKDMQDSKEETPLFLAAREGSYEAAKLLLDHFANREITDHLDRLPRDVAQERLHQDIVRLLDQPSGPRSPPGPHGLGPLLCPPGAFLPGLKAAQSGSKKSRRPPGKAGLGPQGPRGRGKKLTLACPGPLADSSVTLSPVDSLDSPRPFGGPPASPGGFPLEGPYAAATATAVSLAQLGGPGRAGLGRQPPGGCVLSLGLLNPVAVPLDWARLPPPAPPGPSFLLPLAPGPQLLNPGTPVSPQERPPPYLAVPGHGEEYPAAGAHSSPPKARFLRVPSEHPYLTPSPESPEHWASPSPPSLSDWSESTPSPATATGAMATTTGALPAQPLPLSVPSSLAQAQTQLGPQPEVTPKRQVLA
# [10] = probe aEGFR binding to arrayed compounds – biochemical, biotinylated probe, 635/667 nm fluorescence, primary screen (AID 1097); details: small-molecule microarray, higher = more signal;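 also: probe is a biotinylated anti-EGFR antibody binding compounds printed on slides; score combines fluorescence near 667 nm and signal to noise of each spot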
SMILES,composite z-score [1],z-score [2],z-score [3],z-score [4],composite z-score [5],z-score [6],composite z-score [7],composite z-score [8],composite z-score [9],composite z-score [10]
C=CC[C@@H]1C=C[C@H](ON=Cc2ccc(C(=O)N3[C@H](c4ccc(C)cc4)[C@@H](C)CC[C@H]3C(=O)OC)cc2)[C@@H](CO)O1,0.537,-1.33 (inactive),-0.119 (inactive),-0.733 (inactive),0.531,1.35 (inactive),-0.0741,0.709,0.162,-0.0223
CC(C)=CCCC(C)=CCON=C1[C@H]2CCn3c(=O)n(C)c(=O)n3[C@H]2[C@H](O)[C@@H]2O[C@H]12,1.14,-0.0766 (inactive),0.418 (inactive),0.407 (inactive),0.393,0.604 (inactive),0.0315,1.18,0.651,0.081
COCCCNC(=O)[C@]1(CCC(=O)OC(C)(C)C)N=C(c2ccc(OCCCO)cc2)O[C@@H]1c1ccccc1N=[N+]=[N-],1.54,-0.376 (inactive),-1.22 (inactive),0.719 (inactive),3.81,0.619 (inactive),0.0979,0.778,1.11,0.134
COCCOC(=O)N1C(=O)[C@@]2(c3cc(C#CCNC(N)=O)ccc31)[C@H](c1ccccc1OCCO)N1[C@H](c3ccccc3)[C@H](c3ccccc3)OC(=O)[C@H]1[C@@H]2C(=O)N1CCN(c2ncccn2)CC1,1.44,-0.0197 (inactive),2.11 (inactive),3.85 (inactive),2.22,0.961 (inactive),0.065,0.43,0.572,-0.0271
C=COC[C@H]1CN2[C@@H](CC[C@@H](C)[C@@H]2c2ccc(Br)cc2)C(=O)O1,1.4,-2.69 (inactive),-4.68 (inactive),-1.52 (inactive),1.99,-0.0786 (inactive),-0.155,0.372,0.521,0.0402
O=C1[C@H]2[C@H]3[C@H](O)[C@H](O)CC(=NOC[C@@H](O)COCc4ccco4)[C@H]3CC[C@H]2C(=O)N1C1CCCCC1,1.1,0.432 (inactive),-0.299 (inactive),0.356 (inactive),-0.522,-0.263 (inactive),-0.0841,1.19,0.214,-0.0141
C=C(/C(=C/C[C@@H](OC(=O)c1ccncc1)c1ccc(OCCO)cc1)c1cnc2ccccc2c1)C(C)C,1.55,-24.8 (active),-20.4 (active),-4.32 (inactive),0.65,1.23 (inactive),-0.0262,1.65,1.07,-0.0949
C[N+](C)(C)CCCCCCNC(=O)[C@@H]1C[C@@H]2C(=O)N3CCC[C@H]3C(=O)N2[C@@H]1c1cccc(OCCO)c1,1.44,-1.6 (inactive),-0.0376 (inactive),-1.06 (inactive),3.14,0.784 (inactive),-0.0898,1.88,0.245,-0.0967
COc1ccc(COC(=O)NN=C2C[C@@H](O)[C@@H](O)[C@@H]3[C@@H]4C(=O)N(Cc5ccc6c(c5)OCO6)C(=O)[C@@H]4CC[C@@H]23)cc1,-0.291,-1.65 (inactive),-0.654 (inactive),-0.731 (inactive),0.529,-0.486 (inactive),0.63,-0.666,-0.303,-0.187
COc1ccc([Si](C)(C)[C@@H]2[C@@H](CCO)O[C@]3(C(=O)N(Cc4ccc(NC(C)=O)cc4)c4ccccc43)[C@H]2C)cc1,1.55,2.99 (inactive),0.282 (inactive),34.6 (active),2.7,1.44 (inactive),0.0325,1.48,0.949,0.492
CO[C@H]1O[C@H](CO)[C@@H](OC(=O)Nc2ccc(C#N)cc2)[C@H](OC(=O)c2cc3ccccc3[nH]2)[C@H]1OC(=O)c1cc2ccccc2[nH]1,1.3,-2.49 (inactive),-1.17 (inactive),0.507 (inactive),1.77,3.01 (inactive),0.0261,1.02,0.695,-0.0238
CC(C)NC(=O)[C@@]1(C)c2ccccc2C(=O)N(Cc2cc(F)cc(C(F)(F)F)c2)[C@H]1c1ccc(CO)cc1,0.86,-0.0639 (inactive),0.102 (inactive),-0.623 (inactive),1.76,0.341 (inactive),0.119,0.371,0.364,0.034
CCOC(=O)CCN1C(=O)[C@H]2[C@H]3[C@H](O)[C@H](O)CC(=NOC[C@@H](O)COCc4ccco4)[C@@H]3CC[C@H]2C1=O,0.163,0.133 (inactive),-0.226 (inactive),-0.0839 (inactive),0.545,0.383 (inactive),0.0814,-0.298,-0.62,-0.0764
CO[C@H]1COC(=O)[C@@H]2CCCN2C(=O)CC=C[C@@H](C)[C@H](OC)COC(=O)CC=C[C@@H]1C,1.54,-1.94 (inactive),-1.32 (inactive),-0.611 (inactive),-0.361,-0.323 (inactive),-0.0208,1.48,0.991,0.34
CC(C)=NOCc1cccc(-c2cc(-c3ccccc3)no2)c1,1.27,-0.366 (inactive),-21 (active),-0.442 (inactive),1.18,0.533 (inactive),-0.0375,0.7,0.881,0.161
COc1cccc([C@H]2Oc3ccc(OC)cc3C(=NOC(C)CN3CCCc4nc(C)c(C)cc43)[C@@H]2O)c1 (stereo not given in full),1.32,-0.906 (inactive),-0.912 (inactive),-1.19 (inactive),0.605,0.732 (inactive),0.027,0.0233,0.522,0.0506
CC(=O)OC[C@H]1O[C@H](CCON=C[C@@H](C)[C@H](OCc2ccccc2)C(C)C)C=C[C@@H]1OC(C)=O,1.12,-0.283 (inactive),-0.205 (inactive),-0.3 (inactive),-0.169,-0.608 (inactive),-0.138,0.559,0.226,-0.0093
CCOC(=O)NN=C1C[C@@H](O)[C@@H](O)[C@@H]2[C@@H]3C(=O)N(C4CCCCC4)C(=O)[C@@H]3CC[C@H]12,0.314,0.351 (inactive),0.458 (inactive),0.529 (inactive),0.746,-0.931 (inactive),-0.139,0.315,0.213,-0.0776
CCN1C(=O)[C@H]2[C@H]3[C@H](O)[C@H](O)CC(=NOC(C)CN4CCCCc5nc(C)c(C)cc54)[C@@H]3CC[C@H]2C1=O (stereo not given in full),0.708,0.12 (inactive),0.634 (inactive),0.403 (inactive),-0.414,1.03 (inactive),-0.0977,0.732,0.398,0.126
CCOC(=O)CCN1C(=O)[C@H]2[C@H]3[C@H](O)[C@H](O)CC(=NOCc4ccccc4)[C@@H]3CC[C@H]2C1=O,0.454,-0.14 (inactive),0.116 (inactive),-0.664 (inactive),0.175,-0.961 (inactive),-0.147,0.676,1,-0.0597
CCN1C(=O)[C@H]2[C@H]3[C@H](O)[C@H](O)CC(=NOCc4ccccc4)[C@@H]3CC[C@H]2C1=O,0.54,-2.27 (inactive),-0.784 (inactive),-0.433 (inactive),0.558,-0.558 (inactive),-0.0917,0.339,0.761,-0.0568
COCCOC(=O)N1C(=O)[C@@]2(c3cc(C#CC4(O)CCCCCC4)ccc31)[C@H](C(=O)N1CCN(c3ncccn3)CC1)[C@H]1C(=O)O[C@H](c3ccccc3)[C@H](c3ccccc3)N1[C@@H]2c1ccc(OCCO)cc1,1.53,2.12 (inactive),1.35 (inactive),5.93 (inactive),2.61,2.25 (inactive),-0.0075,1.64,1.08,0.0779
CO[C@H]([C@@H](C)[C@H](OC)c1ccccc1)[C@H](C)[C@@H](OC)[C@H](C)C(C)=O,-0.694,0.474 (inactive),-0.0357 (inactive),-0.175 (inactive),-0.391,0.243 (inactive),-0.0159,-0.233,-0.177,-0.0996
O=C1NC(=O)C2C1C=CC(C(O)Cc1ccccc1)N2Nc1ccccn1 (stereo not given),0.185,-0.47 (inactive),1.21 (inactive),-1.22 (inactive),2.31,0.297 (inactive),0.101,0.0356,0.504,0.0026
CCOC(=O)[C@H](Cc1ccccc1)NC(=O)CCC1CC(OC(=O)NCc2ccc3c(c2)OCO3)CC2(CCCC(COC(=O)NCC3CCCCC3)O2)O1 (stereo not given in full),1.55,-0.827 (inactive),0.455 (inactive),-0.38 (inactive),2.62,-0.201 (inactive),-0.157,0.742,1.11,0.0632
CN(C)c1ccc(C(O)C2C=CC3C(=O)N(c4ccccc4)C(=O)C3N2Nc2ccccc2F)cc1 (stereo not given),1.09,0.0194 (inactive),-13.6 (active),1.7 (inactive),2.21,-0.457 (inactive),-0.166,-0.318,0.443,0.0904
O=C1[C@H]2[C@H]3[C@H](O)[C@H](O)CC(=NO[C@@H]4O[C@H](CO)[C@@H](O)[C@H](O)[C@H]4O)[C@@H]3CC[C@H]2C(=O)N1Cc1ccc2c(c1)OCO2,0.843,-0.0622 (inactive),0.374 (inactive),0.35 (inactive),1.55,-0.244 (inactive),-0.0991,0.388,0.786,-0.0007
COc1ccc([Si](C)(C)[C@H]2[C@H](CC(=O)N3CCC[C@H]3CO)O[C@@]3(C(=O)N(Cc4cccc(N5C(=O)COc6ccccc65)c4)c4ccccc43)[C@@H]2C)cc1,1.41,-2.58 (inactive),-0.769 (inactive),-0.827 (inactive),2.25,1.43 (inactive),-0.166,1.61,1.14,-0.142
